# Compound activity as filed in PubChem BioAssay.
# Nrf2 activator = Nrf2 pathway activation; AREc32 ARE-luciferase reporter (MCF7-derived line), luminescence, 24 h; Potency, µM (top dose mostly 46.1 µM), for inactives: at the top dose activation, usual class: activators; 0.31% of 410,000 active; note: potency is the fitted concentration of half-maximal effect; % of control where 0% means no effect; nearly all actives have a fitted effect of over 65% in size
#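 Nrf2 activation is followed as ARE-luciferase induction in the AREc32 line after one day of compound treatment; luminescence is read with Steady-Glo.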
# A549 tox = counter-screen for Nrf2 inhibitors: cytotoxicity in A549 cells; A549 ARE-Fluc cells, CellTiter-Fluor viability, 18-24 h; AID 504648; 0.16% of 390,000 active; Potency, µM (top dose mostly 46 µM), inactives show at the highest dose activity change, negative = cytotoxicity, hits mostly inhibitors; note: potency is the fitted concentration of half-maximal effect; % is set by controls: 0 for no effect and ±100 for the full control effect
#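 A549 ARE-Fluc cells in 5% FBS OPTI-MEM, 5000 cells/well, rested 2 h then exposed to compounds in concentration-response for 18-24 h at 37 °C. Viability by CellTiter-Fluor fluorescence (Ex 405/Em 525) after 30 min; luciferase luminescence (BugLite, 15 min, RT) read afterwards.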
# Giardia kill = Giardia lamblia killing; Giardia lamblia trophozoite viability; AID 540267; 0.15% of 340,000 active; activity change, % at 7.66 µM, hits read low; in the data active = activity change below about -80%; inconclusive = between about -30% and that limit;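 note: parasites exposed to compound for two days anaerobically before the ATP read; % is set by controls: 0 for no effect and ±100 for the full control effect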
#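 ATP-content bioluminescence gauges trophozoite survival. Cells (100/well) receive compound and incubate anaerobically for 48 hrs at 37 deg C; detection reagent follows for 15-30 min at room temperature.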
# Apoferritin bind = candidate novel general anesthetic via apoferritin binding; apoferritin/1-aminoanthracene competitive binding, fluorescence; Potency, µM (series often up to 77.5 µM), for inactives: at the highest dose activity change, negative = displacement, usual class: inhibitors; 0.074% of 350,000 active; AID 485281; note: potency is the fitted concentration of half-maximal effect; % is set by controls: 0 for no effect and ±100 for the full control effect; nearly all actives have a fitted effect of over 20% in size
#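 10 uM apoferritin + 50% sat. 1-AMA, PBS; cpd 10 min RT; Ex380/Em535 endpoint; normalized to free probe vs complex; 4-param Hill fit; propofol titration as pos. ctrl.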
# mIDH1 inhibitor = inhibitors of human mutant IDH1 R132H | O75874 | IDH1-R132H enzyme, NADPH consumption, diaphorase/resazurin fluorescence | Potency, µM (titrated, usually from 76.6 µM), for the others: at the top dose activity change, negative = inhibition, hits mostly inhibitors | 0.093% of 390,000 active | AID 602179; note: potency is the fitted concentration of half-maximal effect; % is set by controls: 0 for no effect and ±100 for the full control effect; nearly all actives have a fitted effect of over 65% in size
# Target sequence (O75874 whole entry R132H, stated change not applied): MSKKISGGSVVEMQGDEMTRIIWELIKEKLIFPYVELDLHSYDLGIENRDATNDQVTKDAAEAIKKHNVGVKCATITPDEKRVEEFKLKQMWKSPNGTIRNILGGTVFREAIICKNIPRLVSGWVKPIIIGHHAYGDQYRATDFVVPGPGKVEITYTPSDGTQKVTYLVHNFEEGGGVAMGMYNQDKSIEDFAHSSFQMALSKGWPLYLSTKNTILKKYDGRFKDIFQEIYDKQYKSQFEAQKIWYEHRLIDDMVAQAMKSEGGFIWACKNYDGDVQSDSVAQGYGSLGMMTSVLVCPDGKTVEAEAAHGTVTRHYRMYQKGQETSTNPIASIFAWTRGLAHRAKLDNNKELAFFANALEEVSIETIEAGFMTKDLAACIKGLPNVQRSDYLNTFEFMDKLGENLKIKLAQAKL
#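 IDH1-R132H (0.5 ug/mL dispensed) in pH 7.5 Tris buffer was preincubated 30 min with compound, then given a substrate mix of 0.016 mM NADPH and 2 mM alpha-KG for 80 min at room temperature; remaining NADPH was read by diaphorase/resazurin fluorescence.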
# Nrf2 block = Nrf2 pathway inhibition; A549 ARE-Fluc reporter, luciferase luminescence, 18-24 h; Potency, µM (doses to about 46 µM), for the others: top-dose activity change, negative = inhibition, hits mostly inhibitors; 2.1% of 360,000 active; AID 504444; note: potency is the fitted concentration of half-maximal effect; % is set by controls: 0 for no effect and ±100 for the full control effect; nearly all actives have a fitted effect of over 60% in size
#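 In this cell-based qHTS, ARE-driven firefly luciferase in A549 cells reports Nrf2 activity; the luminescent signal after BugLite lysis is the measured value, with a prior CellTiter-Fluor read for cell health.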
# An asterisk follows results filed as active; ? = inconclusive; / = not tested or not shown. The list is not random: actives were taken first. Their share in the collection is about 2.3%. Unless noted, calls come from the whole dose curve; as a rule, active = well fitted curve in the direction sought with a large enough effect; inconclusive = small, poorly fitted or top-dose-only effect, or another doubt; inactive = no such curve, though single readings can be large; an effect the other way counts as inactive or inconclusive.
SMILES,Nrf2 activator,A549 tox,Giardia kill,Apoferritin bind,mIDH1 inhibitor,Nrf2 block
O=C(c1ccc(F)cc1)n1nc(-c2cccnc2)nc1NCc1ccc(F)cc1,0%,0%,/,-9%,-17%,?
CN(C)S(=O)(=O)c1cccc(NC(=O)c2ccc3nccnc3c2)c1,3%,?,8,-3%,3%,5.8µM*
CCn1cc(C(=O)NCc2ccc3c(c2)OCO3)c(=O)c2cc(F)c(N3CCN(C(=O)c4ccco4)CC3)cc21,1%,?,19,-17%,-4%,16µM*
COc1ccc(C=NNC(=S)NN=Cc2ccc(OC)c(OC)c2)cc1OC,12%,4%,0,/,4%,15µM*
Clc1ccc2nc(C(Cl)(Cl)Cl)[nH]c2c1,0%,/,/,/,3%,/
COc1ccc(CNC(=O)CN2C(=O)COc3ccc(S(=O)(=O)N4CCCCCC4)cc32)cc1,4%,-7%,/,-9%,5%,27%
Cn1nnnc1Sc1ncnc2scc(-c3ccc4ccccc4c3)c12,/,?,/,/,/,5%
O=C(NCCCCNC(=O)c1cccnc1)c1cccnc1,0%,-16%,8,0%,3%,-13%
O=[S+]([O-])(c1ccc2c(c1)OCCO2)N1CCN([S+](=O)([O-])c2c(F)cc(F)cc2Br)CC1,/,-3%,/,/,/,13%
Cc1ccc(-c2nc(-c3ccccn3)no2)cc1,-2%,-1%,-90*,-18%,-2%,2.1µM*
COc1cc(NC(=O)c2c(F)cccc2F)nc(OC)n1,3%,15%,13,-9%,4%,/
CN1/C(=C\C=C2/C(=O)Oc3ccccc3C2=O)C(C)(C)c2ccccc21,4%,-17%,0,-5%,37µM*,17%
Cc1ccccc1N1CCN(c2ncnc3c2cnn3Cc2ccc(Cl)cc2)CC1,8%,-6%,1,9%,3%,18µM*
COc1ccc(C=NNC(=S)Nc2ccc(F)cc2)cc1OC,0%,-16%,-6,/,-4%,?
Clc1ccsc1-c1ccc2ccccc2n1,10µM*,-3%,-3,?,4%,?
O=C1C(SCCO)=C(SCCO)C(=O)c2ccccc21,-4%,?,3,/,25%,26µM*
Cc1nc(NC(=O)c2ccccc2)sc1-c1csc(NCc2ccccc2)n1,3%,-16%,-14,48%,1%,21µM*
COc1ccc(CNC(=O)Cn2nc(C)c3c(C)n(-c4ccccc4)nc3c2=O)cc1OC,0%,1%,/,-12%,-4%,/
CCCCC(O)C(=O)Nc1cc(C(F)(F)F)ccc1Cl (stereo unspecified),/,2%,/,/,/,14%
COc1ccc(CCNC(=O)c2nc(-c3cccs3)no2)cc1OC,3%,-17%,-3,-12%,8%,21µM*
Cc1ccc(-c2ccc(/C=N/N3C(=O)C4C5C=CC(CC5)C4C3=O)o2)c([N+](=O)[O-])c1 (stereo unspecified),4%,4%,-102*,?,9%,1%
COc1ccc(C2Nc3ccccc3C(=O)N2CC(C)(C)C)cc1COc1ccc(NC(C)=O)cc1 (stereo unspecified),/,-9%,/,/,/,-1%
Cc1c(P(=S)(c2ccccc2)c2ccccc2)c2ccccc2n1C(=O)NCc1ccc(F)cc1,/,3%,/,/,/,?
Cc1cccc(C)c1OCCn1c(C2CC(=O)N(c3cccc(Cl)c3)C2)nc2ccccc21 (stereo unspecified),-1%,?,/,66%,0%,21µM*
CCc1c(C)nc2c(-c3ccccc3)c(C)[nH]n2c1=O,5%,-2%,10,-6%,12%,-8%
Nc1ncc(-c2ccccc2)n1CC1CCCO1 (stereo unspecified),2%,/,-6,-19%,-3%,16µM*
